# Data: PubChem BioAssay (NCI)
# Compounds without any hit were thinned out: in the full panel of roughly 83,000, 20% have a hit.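 Compound tested at a single concentration for 48 hours in 96-well plates; a percent growth value below 10 was scored as active.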 Values without a mark were called inactive. Calls of active or inactive are those of the source.
# What was measured:
# Experiment in all cases: NCI-60 one-dose screen, 48 h (100 = growth as untreated, 0 = no growth, -100 = all killed)
# Conditions in all cases: 10 µM unless noted
# HCT-15 colon = tested on: HCT-15 colon
# HT29 colon = tested on: HT29 colon
# SNB-75 CNS = tested on: SNB-75 CNS
# SNB-19 CNS = tested on: SNB-19 CNS
# U251 CNS = tested on: U251 CNS
# PC-3 prostate = tested on: PC-3 prostate
# SK-MEL-5 melanoma = tested on: SK-MEL-5 melanoma
# UACC-62 melanoma = tested on: UACC-62 melanoma
# LOX IMVI melanoma = tested on: LOX IMVI melanoma
# SK-MEL-28 melanoma = tested on: SK-MEL-28 melanoma
# SK-MEL-2 melanoma = tested on: SK-MEL-2 melanoma
# EKVX NSCLC = tested on: EKVX NSCLC
# SN12C renal = tested on: SN12C renal
# UO-31 renal = tested on: UO-31 renal
# TK-10 renal = tested on: TK-10 renal
# ACHN renal = tested on: ACHN renal
# CAKI-1 renal = tested on: CAKI-1 renal
# A498 renal = tested on: A498 renal
# CCRF-CEM leukemia = tested on: CCRF-CEM leukemia
# MOLT-4 leukemia = tested on: MOLT-4 leukemia
Structure (SMILES),growth (HCT-15 colon),growth (HT29 colon),growth (SNB-75 CNS),growth (SNB-19 CNS) [%],growth (U251 CNS),growth (PC-3 prostate) [%],growth (SK-MEL-5 melanoma),growth (UACC-62 melanoma),growth (LOX IMVI melanoma),growth (SK-MEL-28 melanoma),growth (SK-MEL-2 melanoma),growth (EKVX NSCLC) [%],growth (SN12C renal),growth (UO-31 renal) [%],growth (TK-10 renal) [%],growth (ACHN renal),growth (CAKI-1 renal),growth (A498 renal) [%],growth (CCRF-CEM leukemia),growth (MOLT-4 leukemia)
Brc1ccc(/C=C(/C2=NCCN2)n2ccc3ccccc32)cc1,73.7%,65.1%,33%,85.1,65.6%,45,73.4%,75.8%,50.5%,100%,90.9%,79,73.8%,37.2,68.1,68.7%,39.7%,87.4,59.6%,9.21% (active)
O=C1/C(=C/c2ccc(-c3ccccc3C(F)(F)F)o2)SC(=S)N1CCc1ccc(O)cc1,29.6%,14.8%,29.2%,87.8,44.1%,48.6,84.4%,47%,41.4%,69.5%,70.1%,75.3,66.6%,40.1,83.1,66.3%,33.8%,79.1,11.9%,17.5%
C[N+]1=C(/C=C\C=C\c2ccccc2)C(C)(C)c2ccccc21,14.2%,12.3%,81.8%,27.4,14%,30.7,-39.7% (active),-16.1% (active),12.6%,-35.5% (active),10.9%,31.5,-2.25% (active),39.3,50.3,43.8%,38.4%,61.2,-8.67% (active),0.0688% (active)
COc1ccc2c(O)c(/C=C3\N=Nc4nc(C)ccc43)oc2c1CC1CCNCC1,93.3%,31.6%,25.2%,57.5,21.4%,69.2,81.1%,-26.3% (active),5.08% (active),-68.4% (active),95.5%,63.4,60.3%,70.6,79.1,69.2%,83.1%,44.7,63.3%,48.1%
COc1ccc2c(c1)CCNC21C(=O)Nc2c(Br)cc(Br)cc21 (configuration not stated),104%,104%,70.6%,91.5,96.7%,97.9,98.4%,86.6%,102%,101%,106%,78.7,92.5%,62.1,106,93.7%,82.8%,67,113%,95.9%
Cc1ccc(S(=O)(=O)OC[C@@]2(C)CC[C@]3(C)CC[C@]4(C)C(=C3C2)C=C[C@@H]2[C@@]3(C)CCCNC(C)(C)[C@@H]3CC[C@]24C)cc1,-74.5% (active),-69.2% (active),82.9%,47.8,-95.9% (active),43.5,76.5%,61.1%,-99.2% (active),96.7%,9.43% (active),88.9,7.76% (active),71.6,68.6,-46.6% (active),1.61% (active),104,,-24.8% (active)
COc1cc2c(cc1OCCCOC1=C=C=C(c3ccc4c(c3)c3cc(-c5ccc(OCCCOc6cc7c(cc6OC)C(=O)N6CCC[C@H]6C=N7)cc5)ccc3n4S(=O)(=O)c3ccc(C)cc3)C=C1)N=C[C@@H]1CCCN1C2=O,69.4%,37.7%,4.32% (active),61.6,-29.8% (active),42.7,39%,-14.1% (active),-14.5% (active),64.8%,-20.6% (active),94.5,-17.2% (active),39.1,221,7.74% (active),-19.8% (active),76.9,,-11.6% (active)
COc1cc(-c2nc3occn3c2-c2ccnc(NCCCNS(=O)(=O)c3ccc(O)cc3)n2)ccc1F,114%,66.4%,97.6%,124,108%,94.6,62.8%,21%,55.6%,27.7%,28.4%,104,95.8%,105,133,86.3%,92.6%,104,,101%
O=C1N=c2ccccc2=C1c1sc(=S)n(C2CC(=O)N(c3ccc(Cl)cc3)C2=O)c1O (configuration not stated),93.7%,114%,86.1%,102,104%,86.6,102%,95.9%,89.5%,109%,102%,101,94.9%,68.5,129,93.9%,87.6%,114,,97.7%
COc1ccc(-c2nc(Cl)c3c(C)nn(-c4ccc(F)cc4)c3n2)cc1,110%,98.3%,104%,99.7,96.5%,89.6,100%,100%,101%,110%,91.9%,111,99%,97.3,98,106%,107%,101,102%,103%
CCCCCC#CC1OC23CCCCC2C(C#N)(C(=N)O3)C1(C#N)C#N (configuration not stated),102%,88%,88.5%,95,96.4%,81,96.7%,83.1%,89.7%,109%,93%,97.1,93%,97.1,108,102%,101%,93.6,,99.9%
CN1Cn2c(ccc2C(F)(F)F)C(=O)CS1(=O)=O,105%,105%,79.1%,105,101%,105,103%,99.4%,99.2%,105%,105%,99.2,104%,82.9,103,99.4%,94.1%,96.1,,101%
CCN(CC)/C([O-])=c1\cccc\c1=C1\N=C(c2ccccc2)N=C1[n+]1ccc(-c2ccccc2)cc1,101%,106%,93.7%,99.5,97.7%,92.8,93.8%,93.6%,91.6%,106%,78.1%,93.4,89.5%,37.1,102,95.8%,99.9%,96,,88%
CC/C(=C(/c1ccc(Cl)cc1)c1ccc(OCCN2CCOCC2)cc1)c1ccccc1,94.1%,75.6%,105%,98.6,93.6%,73.1,108%,88.2%,108%,98.8%,93.7%,85.1,95.8%,86.4,108,98.3%,69.4%,99.7,,86%
